Structures are written as SMILES. Out of some 330,000 compounds screened, about 10,000 (3%) were called active.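 Rule for the calls: active = inhibition of at least 50% at 8 µM in the primary screen; inactive = the rest.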 What follows is part of a selection rich in actives, with near analogues and random picks from the rest.

What is called inhibition is the change of the read-out against control, counted positive when it falls.

The target of the experiment is Protein Mdm4 (Homo sapiens) + E3 ubiquitin-protein ligase Mdm2 (Homo sapiens) (UniProt O15151+Q00987). Briefly: disruptors of Mdm2/MdmX RING complex – cell-based, luminescence, split luciferase, SaOS-2, uHTS, primary screen (AID 485346). The note with it: SaOS-2 split-luciferase Mdm2/MdmX complementation, at 8 µM, stronger effect = higher value.
Chain of Protein Mdm4 (Homo sapiens) + E3 ubiquitin-protein ligase Mdm2 (Homo sapiens) (O15151 whole entry, looked up): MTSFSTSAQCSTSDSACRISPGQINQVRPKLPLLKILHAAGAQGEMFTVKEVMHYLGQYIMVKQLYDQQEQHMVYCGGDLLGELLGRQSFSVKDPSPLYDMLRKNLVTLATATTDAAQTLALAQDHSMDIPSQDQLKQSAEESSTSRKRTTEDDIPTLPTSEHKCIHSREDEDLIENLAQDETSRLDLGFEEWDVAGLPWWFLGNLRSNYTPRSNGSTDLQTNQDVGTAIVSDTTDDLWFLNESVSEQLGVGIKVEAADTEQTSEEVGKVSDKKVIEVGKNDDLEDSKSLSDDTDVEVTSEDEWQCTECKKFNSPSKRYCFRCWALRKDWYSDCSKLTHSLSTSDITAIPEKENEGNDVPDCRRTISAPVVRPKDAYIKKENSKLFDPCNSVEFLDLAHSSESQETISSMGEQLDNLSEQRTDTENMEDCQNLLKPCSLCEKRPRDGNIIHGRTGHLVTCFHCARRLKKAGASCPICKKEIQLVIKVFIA
Chain of Protein Mdm4 (Homo sapiens) + E3 ubiquitin-protein ligase Mdm2 (Homo sapiens) (Q00987 whole entry, looked up): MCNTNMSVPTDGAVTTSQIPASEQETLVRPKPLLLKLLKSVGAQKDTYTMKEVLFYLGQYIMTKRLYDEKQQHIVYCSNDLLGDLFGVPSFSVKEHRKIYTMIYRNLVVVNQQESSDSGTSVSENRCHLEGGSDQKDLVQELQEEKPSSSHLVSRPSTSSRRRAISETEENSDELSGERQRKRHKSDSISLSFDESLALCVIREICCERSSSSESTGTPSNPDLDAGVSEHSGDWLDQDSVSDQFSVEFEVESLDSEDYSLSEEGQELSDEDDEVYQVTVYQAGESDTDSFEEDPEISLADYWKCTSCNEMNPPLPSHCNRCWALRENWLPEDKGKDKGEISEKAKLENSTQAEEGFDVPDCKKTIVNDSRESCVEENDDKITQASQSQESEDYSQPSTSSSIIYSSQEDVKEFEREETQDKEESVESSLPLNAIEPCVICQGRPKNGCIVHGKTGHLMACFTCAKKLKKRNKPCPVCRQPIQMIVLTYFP
Consider `O=c1c2ccccc2nc(/C=C/c2ccc(F)cc2)n1-c1ccccc1O`, for which the inhibition is 60.9% (active).

With `Cc1ccc(C)c(NC2=NCCCS2)c1`, the inhibition is 11.6% (inactive).

As for `CCCn1c(C(=O)c2ccccc2OC)nc2ccccc21`, the inhibition is 10.6% (inactive).

Take `CC(C)n1c(=O)c(C=Nc2ccc(Br)cc2)c(O)n(Cc2ccco2)c1=O`: the inhibition was -33.1% (inactive). Under `CC12CN3CC(C)(CN(C1)C3c1cccs1)C2` (stereo not drawn) stands -26.1% (inactive); under `CC(=O)N1CN2CN(C(C)=O)CC(C(=O)c3ccc(Br)cc3)(C2)C1`, 26.2% (inactive); under `CCNc1nc2[nH]c(=O)c3c(c2s1)OC(N)=C(C#N)C3c1cccs1` (stereo not drawn), 17.9% (inactive). Consider `c1ccc2sc(C3CCCNC3)nc2c1` (stereo not drawn), for which the inhibition was -26.6% (inactive). Under `c1cc2c(cc1C1OCC3C(c4ccc5c(c4)OCO5)OCC13)OCO2` (stereo not drawn) stands 1.17% (inactive). Turning to `O=C1NC(=O)C(CCc2ccccn2)(Cc2cccc(Cl)c2Cl)C(=O)N1c1ccc(Br)cc1` (stereo not drawn), the inhibition was 17.3% (inactive). Consider `CN1CCN(/N=C/c2c[nH]c3ccccc23)CC1`, for which the inhibition was -22.1% (inactive).

Consider `CC(=NCc1ccc2c(c1)OCO2)c1c(O)[nH]c(=O)[nH]c1=O`, for which the inhibition was -16% (inactive). To `OC1/C(=C/c2ccc(C(F)(F)F)cc2)N2CCC1CC2` (stereo not drawn) belongs 17.5% (inactive); to `COc1ccccc1N=C1SCCCN1C`, -4.32% (inactive). Under `CCCCCn1c(=O)c(C(=O)NCc2ccccc2)c(O)c2ccccc21` stands 62.6% (active). Turning to `c1ccc(CCNC2CCCCCC2)cc1`, the inhibition is 24.6% (inactive). To `COC(=O)N(c1ccc(OC)cc1)P1(=S)OCCC(C)O1` (stereo not drawn) belongs 7.17% (inactive). Under `CCOc1ccc(-c2cc(C)[n+](CCN(CC)CC)c(-c3ccc(OCC)cc3)c2)cc1` stands 90.7% (active). In the case of `COC(=O)C1=C(c2ccc(F)cc2OCc2ccccc2)C[C@@H]2CC[C@H]1N2C(=O)NCc1ccc(OC)c(OC)c1`, the inhibition is 14.8% (inactive). Under `O=Cc1cn(Cc2ccc(F)cc2Cl)c2ccccc12` stands 50.9% (active); under `CC(C(=O)Nc1ccc(Cl)cc1Cl)N1CC=C(c2ccccc2)CC1` (stereo not drawn), -0.882% (inactive). Under `CN1CCC(N(C)Cc2cccnc2)CC1` stands -0.974% (inactive); under `c1ccc(C2NCc3ccccc3-n3cccc32)cc1` (stereo not drawn), 19.8% (inactive). To `O=C1C2(Cl)C3(Cl)C4(Cl)C(Cl)(Cl)C5(Cl)C3(Cl)C1(Cl)C5(Cl)C24Cl` (stereo not drawn) belongs 99.3% (active); to `Cc1cccc2c(CCN)c[nH]c12`, 13.4% (inactive); to `CCCCC(=O)N/N=C/c1c(O)n(-c2ccccc2)c(=O)[nH]c1=O`, 10.7% (inactive).

For `COC(=O)C1=C(c2ccc(-c3ccccc3)c(F)c2)C[C@@H]2CC[C@H]1N2C(=O)NCc1ccc(F)cc1`, the inhibition is 21.7% (inactive). Under `O=C(c1cc(-c2ccncc2)nc2ccccc12)N1CCC2(CC1)OCCO2` stands -28.6% (inactive).

On to `Cn1c(C(=O)N2CCC(C(=O)N3CCC4(CC3)OCCO4)CC2)cc2sccc21`, for which the inhibition is -1.94% (inactive). To `CNC(=O)O/N=C(\N)Cc1csc2ccc(Cl)cc12` belongs 97.6% (active); to `NCCc1ccc(S(=O)(=O)F)cc1`, 5.92% (inactive).

Take `CC(=O)N(C1=NCCCS1)c1ccccc1F`: the inhibition was 14.4% (inactive). For `CC(C)c1c(CN(C)C(C)Cc2ccccc2)n(C)n(-c2ccccc2)c1=O` (stereo not drawn), the inhibition is -0.74% (inactive). Under `CCOc1ccc(C2SCC(=O)Nc3c2c(C)nn3C2CCOC(C)(C)C2)cc1` (stereo not drawn) stands 3.37% (inactive); under `CCCCC(=O)N/N=C/c1c(O)n(CCC2=CCCCC2)c(=O)[nH]c1=O`, 50.4% (active); under `Cc1cc(=O)oc2c(C)c(OCC(=O)N3CCN(Cc4ccc5c(c4)OCO5)CC3)ccc12`, 1.14% (inactive). Under `CCOP(=O)(OCC)C(O)c1ccc(OC)cc1OC` (stereo not drawn) stands 19.2% (inactive); under `CCCCCn1c(=O)c(C(=O)NCc2ccccn2)c(O)c2ccccc21`, 13.9% (inactive).

Consider `CN(C)C(=O)Oc1cc(=O)n2c3c(cccc13)CCC2`, for which the inhibition was 19.2% (inactive).

For the molecule `O=C(c1cc2nc(-c3ccccc3)cc(-c3ccccc3)n2n1)N1CCC2(CC1)OCCO2`, the inhibition was 55.7% (active). To `CC(=O)c1ccc(OC(NC(=O)Cc2ccccc2)C(Cl)(Cl)Cl)cc1` (stereo not drawn) belongs 6.38% (inactive); to `COc1ccc(CCn2c(O)c(C=NCCCn3ccnc3)c(=O)[nH]c2=O)cc1OC`, -17.9% (inactive); to `C/C(=N/O)c1ccc2ccc3ccccc3c2c1`, -52.9% (inactive).

`COc1cccc(N2C(=O)NC(=O)/C(=C\c3ccc([N+](=O)[O-])s3)C2=O)c1`: the inhibition is 7.01% (inactive). Under `Cc1ccc(Cn2nnnc2CN2CCC(n3nnc4ccccc43)CC2)cc1` stands 26.2% (inactive).

Take `O=C(NC(c1ccc(Cl)cc1)P(=O)(Oc1ccccc1)Oc1ccccc1)OCc1ccccc1` (stereo not drawn): the inhibition is 18.9% (inactive). Turning to `COc1ccc(CCn2c(O)c(C=NC3CC3)c(=O)[nH]c2=O)cc1OC`, the inhibition was 24.7% (inactive). As to `CNC(=S)N/N=C1\C2CN3CCN(C2)CC1(c1ccccc1)C3`, the inhibition was -27.4% (inactive).

For `O=C(Nc1cccc2ccccc12)N1CCC2(CC1)OCCO2`, the inhibition is -30% (inactive). To `Cc1nc2ccccc2c(=O)n1-c1ccc(Cl)cc1Cl` belongs -13.3% (inactive); to `O=C(O)c1ccccc1NC(=O)C1C2CCC(O2)C1C(=O)O` (stereo not drawn), 40.4% (inactive); to `CCCCC(=O)N/N=C/c1c(O)n(CC)c(=S)n(CC)c1=O`, 10.6% (inactive). To `CNC(=O)O/N=C(\N)Cc1csc2ccccc12` belongs 78.8% (active); to `N#CC1=C(N)Oc2c(c(=O)oc3ccccc23)C1c1ccccc1OC(=O)c1cccs1` (stereo not drawn), 62.3% (active). Turning to `COc1ccc(C2N3CC(C)(C)CN23)cc1` (stereo not drawn), the inhibition is 4.71% (inactive).

As to `CC[C@H]1CC2CN3CCc4c([nH]c5ccccc45)C(C(=O)OC)(C2)C13` (stereo partly drawn), the inhibition was 33.7% (inactive). To `O=c1[nH]c(=O)n(-c2ccccc2)c(O)c1C=NC12CN3CN(CN(C3)C1)C2` belongs -21.9% (inactive). To `Cc1cc2ccccn2c1C(C[N+](=O)[O-])c1c(F)cccc1Cl` (stereo not drawn) belongs 97.4% (active).

The values above are taken from PubChem BioAssay AID485346 (Sanford-Burnham Center for Chemical Genomics, 2010).
